The target in experiment [1] is Protein kinase C gamma type (Homo sapiens) (UniProt P05129). The settings on record: at 1 µM.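 Further: each value is an averaged percent inhibition of the enzyme.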
Experiment [2] concerns the target T1, Protein kinase C iota type (Homo sapiens) (UniProt P41743).
T1 sequence (whole entry): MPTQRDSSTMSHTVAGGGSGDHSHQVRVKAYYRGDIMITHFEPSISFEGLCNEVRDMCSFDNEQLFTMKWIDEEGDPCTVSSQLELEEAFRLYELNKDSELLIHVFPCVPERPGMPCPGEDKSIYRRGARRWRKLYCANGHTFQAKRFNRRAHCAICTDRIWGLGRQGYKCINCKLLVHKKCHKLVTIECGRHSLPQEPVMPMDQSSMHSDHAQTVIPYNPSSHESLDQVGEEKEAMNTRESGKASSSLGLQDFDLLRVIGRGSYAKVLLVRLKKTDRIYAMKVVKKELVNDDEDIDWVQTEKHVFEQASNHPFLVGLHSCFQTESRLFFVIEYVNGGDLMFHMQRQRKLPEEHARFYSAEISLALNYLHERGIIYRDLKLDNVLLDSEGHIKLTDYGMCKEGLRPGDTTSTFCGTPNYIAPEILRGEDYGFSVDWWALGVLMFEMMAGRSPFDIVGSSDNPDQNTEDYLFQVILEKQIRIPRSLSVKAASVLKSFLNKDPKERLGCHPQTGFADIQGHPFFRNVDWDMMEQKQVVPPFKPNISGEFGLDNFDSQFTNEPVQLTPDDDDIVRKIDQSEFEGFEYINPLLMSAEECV
To be noted: at 0.1 µM.

In experiment [3] the target is T1, Protein kinase C iota type (Homo sapiens). The settings on record: at 1 µM.
Experiment [4] addresses Protein kinase C theta type (Homo sapiens) (UniProt Q04759). To be noted: at 0.1 µM.
Experiment [5] has the same target. To be noted: at 1 µM.
Experiment [6] deals with Protein kinase C beta type (Homo sapiens) (UniProt P05771). To be noted: at 0.1 µM.
Sequence of Protein kinase C beta type (Homo sapiens) (P05771 2-671 limits assumed): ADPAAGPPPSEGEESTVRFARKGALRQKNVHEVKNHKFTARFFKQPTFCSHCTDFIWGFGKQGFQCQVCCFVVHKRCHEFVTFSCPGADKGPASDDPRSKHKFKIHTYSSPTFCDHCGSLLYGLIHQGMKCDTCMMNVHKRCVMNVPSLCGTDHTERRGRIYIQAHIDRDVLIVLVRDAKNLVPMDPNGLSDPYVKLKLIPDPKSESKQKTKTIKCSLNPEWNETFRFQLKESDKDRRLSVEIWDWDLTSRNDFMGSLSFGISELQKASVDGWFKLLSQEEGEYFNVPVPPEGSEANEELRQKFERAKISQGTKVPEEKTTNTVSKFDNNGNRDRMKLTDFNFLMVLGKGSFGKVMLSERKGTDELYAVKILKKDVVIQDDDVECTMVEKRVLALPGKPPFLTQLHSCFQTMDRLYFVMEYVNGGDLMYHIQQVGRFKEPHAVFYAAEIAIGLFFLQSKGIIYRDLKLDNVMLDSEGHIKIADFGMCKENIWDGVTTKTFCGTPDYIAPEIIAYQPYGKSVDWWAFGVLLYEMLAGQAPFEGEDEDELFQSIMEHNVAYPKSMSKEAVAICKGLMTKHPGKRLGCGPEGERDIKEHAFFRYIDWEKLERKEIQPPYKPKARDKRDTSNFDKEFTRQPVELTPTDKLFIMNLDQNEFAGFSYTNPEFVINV
Experiment [7] shares this target. To be noted: at 1 µM.
Experiment [8] addresses T2, Serine/threonine-protein kinase D1 (Homo sapiens) (UniProt Q15139).
T2 sequence (whole entry): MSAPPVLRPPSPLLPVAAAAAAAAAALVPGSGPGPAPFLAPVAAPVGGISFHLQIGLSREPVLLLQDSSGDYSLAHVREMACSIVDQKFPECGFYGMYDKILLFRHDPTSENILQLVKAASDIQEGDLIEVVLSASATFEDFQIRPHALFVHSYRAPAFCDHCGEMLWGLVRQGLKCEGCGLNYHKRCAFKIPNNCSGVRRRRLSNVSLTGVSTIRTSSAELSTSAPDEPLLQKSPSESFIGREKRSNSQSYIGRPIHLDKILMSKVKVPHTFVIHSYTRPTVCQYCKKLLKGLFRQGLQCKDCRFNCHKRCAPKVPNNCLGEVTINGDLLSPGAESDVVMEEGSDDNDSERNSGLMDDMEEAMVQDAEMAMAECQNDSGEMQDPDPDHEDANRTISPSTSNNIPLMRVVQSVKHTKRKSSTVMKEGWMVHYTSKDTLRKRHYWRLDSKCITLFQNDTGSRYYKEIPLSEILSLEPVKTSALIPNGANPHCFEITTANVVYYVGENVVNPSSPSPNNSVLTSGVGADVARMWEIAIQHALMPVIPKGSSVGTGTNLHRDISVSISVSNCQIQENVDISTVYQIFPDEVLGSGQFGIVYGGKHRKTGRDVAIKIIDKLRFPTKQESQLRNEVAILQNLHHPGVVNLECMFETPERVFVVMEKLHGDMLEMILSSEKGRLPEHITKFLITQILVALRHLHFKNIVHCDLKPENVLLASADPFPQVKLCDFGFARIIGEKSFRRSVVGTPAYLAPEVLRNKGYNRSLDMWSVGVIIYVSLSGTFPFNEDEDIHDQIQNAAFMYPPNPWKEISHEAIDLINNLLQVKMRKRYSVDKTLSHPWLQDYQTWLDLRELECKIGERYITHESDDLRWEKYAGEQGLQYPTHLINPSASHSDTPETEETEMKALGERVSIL
To be noted: at 0.1 µM.

For experiment [9], the target named is T2, Serine/threonine-protein kinase D1 (Homo sapiens). The settings on record: at 1 µM.
Experiment [10] has as its target T3, Serine/threonine-protein kinase D2 (Homo sapiens) (UniProt Q9BZL6).
T3 sequence (whole entry): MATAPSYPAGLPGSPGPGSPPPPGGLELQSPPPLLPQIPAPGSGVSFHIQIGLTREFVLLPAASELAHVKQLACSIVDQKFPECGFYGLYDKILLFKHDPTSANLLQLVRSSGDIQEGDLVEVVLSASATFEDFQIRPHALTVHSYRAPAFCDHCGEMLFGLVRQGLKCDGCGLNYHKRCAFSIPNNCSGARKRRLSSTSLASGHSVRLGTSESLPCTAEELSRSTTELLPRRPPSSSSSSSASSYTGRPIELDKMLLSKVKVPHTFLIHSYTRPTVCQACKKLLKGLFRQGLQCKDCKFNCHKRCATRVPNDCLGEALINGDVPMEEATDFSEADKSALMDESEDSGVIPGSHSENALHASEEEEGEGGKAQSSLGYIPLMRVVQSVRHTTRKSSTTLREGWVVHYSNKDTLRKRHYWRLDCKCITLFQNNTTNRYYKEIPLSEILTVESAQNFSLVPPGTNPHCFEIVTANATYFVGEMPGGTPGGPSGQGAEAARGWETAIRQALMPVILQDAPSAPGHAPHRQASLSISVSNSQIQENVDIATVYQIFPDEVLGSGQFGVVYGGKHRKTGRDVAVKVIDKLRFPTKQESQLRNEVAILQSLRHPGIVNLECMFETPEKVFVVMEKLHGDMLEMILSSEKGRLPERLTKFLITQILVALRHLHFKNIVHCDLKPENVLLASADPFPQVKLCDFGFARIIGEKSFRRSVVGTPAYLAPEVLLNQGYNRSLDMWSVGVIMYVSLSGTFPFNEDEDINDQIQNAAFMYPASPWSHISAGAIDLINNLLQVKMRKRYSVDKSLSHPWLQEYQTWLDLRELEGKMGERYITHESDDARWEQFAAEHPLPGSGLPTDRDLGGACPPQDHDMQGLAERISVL
To be noted: at 0.1 µM.

The target of experiment [11] is T3, Serine/threonine-protein kinase D2 (Homo sapiens). The settings on record: at 1 µM.
Experiment [12] addresses T4, Serine/threonine-protein kinase D3 (Homo sapiens) (UniProt O94806).
T4 sequence (whole entry): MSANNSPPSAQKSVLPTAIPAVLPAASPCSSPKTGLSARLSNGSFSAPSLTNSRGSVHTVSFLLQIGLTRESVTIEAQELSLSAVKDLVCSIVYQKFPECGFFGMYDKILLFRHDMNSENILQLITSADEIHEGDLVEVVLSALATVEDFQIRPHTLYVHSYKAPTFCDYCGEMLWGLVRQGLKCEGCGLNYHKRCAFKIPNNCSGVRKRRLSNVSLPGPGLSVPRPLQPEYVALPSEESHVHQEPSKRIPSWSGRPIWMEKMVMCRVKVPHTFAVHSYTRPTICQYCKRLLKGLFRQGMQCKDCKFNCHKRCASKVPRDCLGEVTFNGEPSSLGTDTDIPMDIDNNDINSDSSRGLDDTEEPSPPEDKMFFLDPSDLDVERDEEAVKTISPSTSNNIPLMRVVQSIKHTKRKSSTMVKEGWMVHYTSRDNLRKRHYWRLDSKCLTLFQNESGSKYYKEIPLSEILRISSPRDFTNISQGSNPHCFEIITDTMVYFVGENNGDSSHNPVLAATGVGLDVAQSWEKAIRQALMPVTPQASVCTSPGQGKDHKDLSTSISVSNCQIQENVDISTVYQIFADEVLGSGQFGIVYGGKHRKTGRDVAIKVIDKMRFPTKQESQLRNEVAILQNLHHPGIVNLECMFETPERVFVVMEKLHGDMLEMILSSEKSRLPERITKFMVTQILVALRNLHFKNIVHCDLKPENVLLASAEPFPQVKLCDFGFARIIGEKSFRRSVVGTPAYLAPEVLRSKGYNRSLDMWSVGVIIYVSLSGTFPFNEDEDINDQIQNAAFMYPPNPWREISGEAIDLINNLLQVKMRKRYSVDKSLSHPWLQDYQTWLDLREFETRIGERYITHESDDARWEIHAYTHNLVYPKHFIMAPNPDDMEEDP
The settings on record: at 0.1 µM.

For experiment [13], the target named is T4, Serine/threonine-protein kinase D3 (Homo sapiens). The settings on record: at 1 µM.
The target of experiment [14] is T5, cGMP-dependent protein kinase 1 (Homo sapiens) (UniProt Q13976).
T5 sequence (whole entry): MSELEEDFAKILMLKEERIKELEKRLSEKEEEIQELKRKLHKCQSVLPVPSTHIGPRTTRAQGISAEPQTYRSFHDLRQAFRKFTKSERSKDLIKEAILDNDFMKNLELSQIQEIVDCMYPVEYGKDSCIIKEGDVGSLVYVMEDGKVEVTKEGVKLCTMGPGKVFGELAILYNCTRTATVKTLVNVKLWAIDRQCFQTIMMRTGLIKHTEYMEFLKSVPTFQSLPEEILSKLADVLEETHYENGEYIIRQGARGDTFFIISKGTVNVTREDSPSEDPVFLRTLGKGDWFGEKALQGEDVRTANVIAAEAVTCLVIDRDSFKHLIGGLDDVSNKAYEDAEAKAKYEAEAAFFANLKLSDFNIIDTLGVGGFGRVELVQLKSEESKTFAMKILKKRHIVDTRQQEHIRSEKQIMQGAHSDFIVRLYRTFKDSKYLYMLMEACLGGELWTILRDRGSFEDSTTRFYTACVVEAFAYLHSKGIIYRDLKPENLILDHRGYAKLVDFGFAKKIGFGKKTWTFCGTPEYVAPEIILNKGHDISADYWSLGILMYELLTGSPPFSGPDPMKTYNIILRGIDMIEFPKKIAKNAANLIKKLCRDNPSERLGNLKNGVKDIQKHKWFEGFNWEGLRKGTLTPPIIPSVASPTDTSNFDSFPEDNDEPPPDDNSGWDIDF
The settings on record: at 0.1 µM.

Experiment [15] addresses T5, cGMP-dependent protein kinase 1 (Homo sapiens). The settings on record: at 1 µM.
For experiment [16], the target named is T6, cGMP-dependent protein kinase 2 (Homo sapiens) (UniProt Q13237).
T6 sequence (whole entry): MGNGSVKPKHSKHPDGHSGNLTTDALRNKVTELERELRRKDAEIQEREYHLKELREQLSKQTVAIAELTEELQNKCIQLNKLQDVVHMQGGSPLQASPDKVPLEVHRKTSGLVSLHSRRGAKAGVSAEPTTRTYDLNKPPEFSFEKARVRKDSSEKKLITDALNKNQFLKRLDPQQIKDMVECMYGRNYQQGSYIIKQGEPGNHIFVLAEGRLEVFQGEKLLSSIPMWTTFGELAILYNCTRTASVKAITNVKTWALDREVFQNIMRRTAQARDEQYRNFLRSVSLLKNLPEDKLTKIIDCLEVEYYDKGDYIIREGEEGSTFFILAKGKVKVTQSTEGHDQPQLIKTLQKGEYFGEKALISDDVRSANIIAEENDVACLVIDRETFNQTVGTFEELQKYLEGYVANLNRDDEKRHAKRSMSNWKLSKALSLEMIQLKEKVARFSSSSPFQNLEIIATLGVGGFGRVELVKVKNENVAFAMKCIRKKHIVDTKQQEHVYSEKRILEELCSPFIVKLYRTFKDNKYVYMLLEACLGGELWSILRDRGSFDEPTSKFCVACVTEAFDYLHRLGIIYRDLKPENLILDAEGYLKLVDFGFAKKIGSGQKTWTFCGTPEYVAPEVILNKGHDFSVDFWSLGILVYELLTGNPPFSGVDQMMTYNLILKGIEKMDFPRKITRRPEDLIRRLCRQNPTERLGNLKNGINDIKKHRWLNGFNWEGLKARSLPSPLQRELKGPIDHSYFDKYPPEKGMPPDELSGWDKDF
To be noted: at 0.1 µM.

The target of experiment [17] is T6, cGMP-dependent protein kinase 2 (Homo sapiens). The settings on record: at 1 µM.
In experiment [18] the target is T7, cAMP-dependent protein kinase catalytic subunit PRKX (Homo sapiens) (UniProt P51817).
T7 sequence (whole entry): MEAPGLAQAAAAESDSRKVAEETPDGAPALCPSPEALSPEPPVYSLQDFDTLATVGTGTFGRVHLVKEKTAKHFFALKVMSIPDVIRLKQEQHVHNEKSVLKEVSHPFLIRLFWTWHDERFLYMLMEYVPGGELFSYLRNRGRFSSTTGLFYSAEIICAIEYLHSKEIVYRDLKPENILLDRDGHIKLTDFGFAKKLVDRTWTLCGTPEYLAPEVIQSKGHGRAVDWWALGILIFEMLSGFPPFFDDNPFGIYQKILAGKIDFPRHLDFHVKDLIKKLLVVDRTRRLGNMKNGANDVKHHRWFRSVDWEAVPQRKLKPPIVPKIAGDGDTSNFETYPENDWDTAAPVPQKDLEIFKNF
The settings on record: at 0.1 µM.

Experiment [19] addresses T7, cAMP-dependent protein kinase catalytic subunit PRKX (Homo sapiens). To be noted: at 1 µM.
For experiment [20], the target named is Rho-associated protein kinase 1 (Homo sapiens) (UniProt Q13464). The settings on record: at 0.1 µM.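 Further: values are mean percent inhibition of ROCK1.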
Sequence of Rho-associated protein kinase 1 (Homo sapiens) (Q13464 2-1354 limits assumed): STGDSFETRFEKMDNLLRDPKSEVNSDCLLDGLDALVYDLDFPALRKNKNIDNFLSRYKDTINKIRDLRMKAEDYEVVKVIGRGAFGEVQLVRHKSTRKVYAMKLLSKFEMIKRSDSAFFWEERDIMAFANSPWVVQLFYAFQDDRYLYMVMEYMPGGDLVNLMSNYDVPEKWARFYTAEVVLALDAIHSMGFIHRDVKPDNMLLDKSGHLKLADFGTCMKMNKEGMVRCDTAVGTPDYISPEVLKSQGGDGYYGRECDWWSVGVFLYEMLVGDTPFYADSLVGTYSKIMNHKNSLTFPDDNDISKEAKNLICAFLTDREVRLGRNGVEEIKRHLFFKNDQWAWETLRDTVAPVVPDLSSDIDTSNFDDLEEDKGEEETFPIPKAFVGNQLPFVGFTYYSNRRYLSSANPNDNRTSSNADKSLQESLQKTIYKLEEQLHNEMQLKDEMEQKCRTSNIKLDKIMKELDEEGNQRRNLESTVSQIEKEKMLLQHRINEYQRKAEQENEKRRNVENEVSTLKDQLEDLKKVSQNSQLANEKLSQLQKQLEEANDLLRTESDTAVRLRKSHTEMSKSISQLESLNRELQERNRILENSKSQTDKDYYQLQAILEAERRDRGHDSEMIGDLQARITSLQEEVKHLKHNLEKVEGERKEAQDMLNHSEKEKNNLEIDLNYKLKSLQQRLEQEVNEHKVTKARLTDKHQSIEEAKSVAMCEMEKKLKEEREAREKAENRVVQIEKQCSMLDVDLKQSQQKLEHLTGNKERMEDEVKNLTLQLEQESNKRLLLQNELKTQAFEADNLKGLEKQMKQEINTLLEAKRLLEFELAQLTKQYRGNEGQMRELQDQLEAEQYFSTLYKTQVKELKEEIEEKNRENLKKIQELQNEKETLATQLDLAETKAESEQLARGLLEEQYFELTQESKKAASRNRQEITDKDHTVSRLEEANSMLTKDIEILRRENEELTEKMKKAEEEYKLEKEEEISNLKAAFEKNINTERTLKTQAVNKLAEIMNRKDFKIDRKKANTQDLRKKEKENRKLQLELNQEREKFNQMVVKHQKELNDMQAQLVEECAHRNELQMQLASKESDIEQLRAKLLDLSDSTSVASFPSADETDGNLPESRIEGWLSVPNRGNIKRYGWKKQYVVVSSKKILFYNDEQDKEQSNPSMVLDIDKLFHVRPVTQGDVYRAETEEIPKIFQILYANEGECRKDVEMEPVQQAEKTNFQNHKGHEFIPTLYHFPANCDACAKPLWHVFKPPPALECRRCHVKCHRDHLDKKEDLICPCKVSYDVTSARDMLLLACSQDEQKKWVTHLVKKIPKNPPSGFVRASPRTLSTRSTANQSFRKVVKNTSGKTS

One may read the inhibition as the drop in the measured response relative to a control, in per cent.

Sequence of Protein kinase C theta type (Homo sapiens) (Q04759 whole entry, looked up): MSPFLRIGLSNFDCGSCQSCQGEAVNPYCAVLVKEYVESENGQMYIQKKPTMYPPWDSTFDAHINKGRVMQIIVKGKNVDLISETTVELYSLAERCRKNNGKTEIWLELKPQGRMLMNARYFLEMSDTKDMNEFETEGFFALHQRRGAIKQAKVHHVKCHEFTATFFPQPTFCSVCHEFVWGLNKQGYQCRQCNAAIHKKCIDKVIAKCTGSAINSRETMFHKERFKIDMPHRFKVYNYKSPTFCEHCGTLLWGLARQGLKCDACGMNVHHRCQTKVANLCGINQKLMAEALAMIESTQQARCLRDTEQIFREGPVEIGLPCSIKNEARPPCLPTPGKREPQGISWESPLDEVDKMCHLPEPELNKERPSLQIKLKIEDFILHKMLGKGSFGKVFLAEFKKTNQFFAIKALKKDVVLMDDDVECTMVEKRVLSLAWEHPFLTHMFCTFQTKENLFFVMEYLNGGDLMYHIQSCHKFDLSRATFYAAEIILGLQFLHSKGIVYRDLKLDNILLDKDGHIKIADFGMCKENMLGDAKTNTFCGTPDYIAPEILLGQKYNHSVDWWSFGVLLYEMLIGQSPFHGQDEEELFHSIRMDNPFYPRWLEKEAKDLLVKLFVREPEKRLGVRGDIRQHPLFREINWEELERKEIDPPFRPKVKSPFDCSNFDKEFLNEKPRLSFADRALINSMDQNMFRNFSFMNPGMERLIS

Take `CNC(=O)c1cc(-c2ccc(F)cc2)cc(-c2ccc(S(=O)(=O)N3CCCC3)cc2)c1N`: the inhibition in experiment [1] was 2.53%; in experiment [2], 1.11%; in [3], 1.04%; in [4], 0.84%; in experiment [5], 1.4%; in experiment [6], -0.56%. Moreover, the inhibition in experiment [7] stood at 1.04%; in [8], 3.87%; in experiment [9], 4.98%; in [10], 2.4%; in experiment [11] it was 1.98%; in experiment [12], 3.24%. Also, the inhibition in experiment [13] worked out at 3.34%; in experiment [14], 1.61%; in [15] it was 2.76%; in experiment [16], 1.41%; in experiment [17] it was 0.53%; in experiment [18], 2.59%. Moreover, the inhibition in experiment [19] worked out at 1.29%; in [20], 1.6%.

The record behind these values is ChEMBL document CHEMBL1961873, “Compounds: GSK PKIS; Assays: Nanosyn kinase panel” (2012).
